Measurements: PubChem BioAssay
Several values for one entry are separate records, joined by “and”; a condition that tells them apart may be missing. Identical values can stand only once. The source holds several records for some structures; these can differ, active in one and inactive in another. Activity calls are given as the source filed them. Unless noted, how the calls were made is not given here.

Key:
[1] = resazurin metabolic signal in HepG2 cells – cell-based, resazurin fluorescence, 24 h, PK04 Diversity Set, profiling panel (AID 1172); conditions: HepG2 viability, higher = more signal; further: test concentration not given here
[2] = budding yeast growth changes without added modifier – OD600, strain BY4716, 24 h, basal condition, primary screen (AID 1173); conditions: S. cerevisiae BY4716 growth, OD600, 24 h; higher = more signal, called active from +8 up or from −8 down
[3] = viability profiling in MM1S myeloma cells – cell-based, resazurin fluorescence, basal, 24 h, PK04 Diversity Set, profiling panel (AID 1174); conditions: higher = more signal, called active from +8 up or from −8 down;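 further: MM1S multiple myeloma cell line; test concentration not given here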
[4] = target: Dihydroorotate dehydrogenase (quinone), mitochondrial (Plasmodium falciparum (isolate 3D7)) (UniProt Q08210); assay: inhibition of P. falciparum DHODH – biochemical, C-terminal His tag, absorbance 600 nm, primary screen (AID 1175); conditions: PfDHODH enzyme, DCIP absorbance 600 nm; higher = more signal, called active from +8 up or from −8 down;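 further: recombinant parasite enzyme with a five histidine tag at its C terminus; test concentration not given here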
[5] = inhibition of PAO1 biofilm formation – strain PAO1, LB-PBS medium, absorbance 600 nm, primary screen (AID 1176); further: test concentration not given here; conditions: P. aeruginosa PAO1 growth/biofilm, A600, 12 h; higher = more signal
[6] = growth modulation of vineyard yeast isolate – strain RM11-1a, OD600, basal, 24 h, primary screen (AID 1177);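 further: cultures grown under basal conditions with no added stressor; test concentration not given here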; conditions: S. cerevisiae RM11-1a growth, OD600, 24 h; higher = more signal, called active from +8 up or from −8 down
[7] = growth of efflux-deficient E. coli DRC39 – strain DRC39, OD650, 24 h, E. coli filamentation inducers, primary screen (AID 1178);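 further: growth measured as culture turbidity by optical density at 650 nm; test concentration not given here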; conditions: E. coli DRC39 acrAB, higher = more signal, called active from +8 up or from −8 down
[8] = growth of efflux-deficient E. coli DRC39 – strain DRC39, OD650, 48 h, E. coli filamentation inducers, primary screen (AID 1179);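 further: screen aims at cell division blockers that make cells filament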; conditions: E. coli DRC39 delta-acrAB growth, higher = more signal, called active from +8 up or from −8 down
[9] = viability profiling in RPMI8226 myeloma cells – cell-based, resazurin fluorescence, basal, 24 h, PK04 Diversity Set, profiling panel (AID 1180); conditions: higher = more signal;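 further: RPMI8826 multiple myeloma cell line at 5000 cells per well; test concentration not given here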
[10] = target: E3 ubiquitin-protein ligase XIAP (Homo sapiens) (UniProt P98170); assay: small molecules binding XIAP protein – biophysical, small-molecule microarray, fluorescence 635 nm, primary screen (AID 1181); conditions: higher = more signal;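 further: score merges 667 nm emission and signal to noise over triplicate slides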
E3 ubiquitin-protein ligase XIAP (Homo sapiens), sequence (P98170 whole entry, looked up): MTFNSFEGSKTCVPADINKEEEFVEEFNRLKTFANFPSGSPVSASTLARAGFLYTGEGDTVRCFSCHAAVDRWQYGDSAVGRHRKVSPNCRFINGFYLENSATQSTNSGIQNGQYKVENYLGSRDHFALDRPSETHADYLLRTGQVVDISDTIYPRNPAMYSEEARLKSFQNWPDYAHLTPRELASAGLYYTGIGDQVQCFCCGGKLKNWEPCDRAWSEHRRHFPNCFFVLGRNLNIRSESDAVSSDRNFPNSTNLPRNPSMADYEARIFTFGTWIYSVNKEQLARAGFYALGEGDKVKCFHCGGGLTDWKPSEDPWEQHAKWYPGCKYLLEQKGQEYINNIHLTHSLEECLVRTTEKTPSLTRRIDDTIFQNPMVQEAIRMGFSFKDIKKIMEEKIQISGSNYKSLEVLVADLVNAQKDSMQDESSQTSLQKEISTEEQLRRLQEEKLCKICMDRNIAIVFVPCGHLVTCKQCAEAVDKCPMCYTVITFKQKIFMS

Dihydroorotate dehydrogenase (quinone), mitochondrial (Plasmodium falciparum (isolate 3D7)), sequence (Q08210 whole entry, looked up): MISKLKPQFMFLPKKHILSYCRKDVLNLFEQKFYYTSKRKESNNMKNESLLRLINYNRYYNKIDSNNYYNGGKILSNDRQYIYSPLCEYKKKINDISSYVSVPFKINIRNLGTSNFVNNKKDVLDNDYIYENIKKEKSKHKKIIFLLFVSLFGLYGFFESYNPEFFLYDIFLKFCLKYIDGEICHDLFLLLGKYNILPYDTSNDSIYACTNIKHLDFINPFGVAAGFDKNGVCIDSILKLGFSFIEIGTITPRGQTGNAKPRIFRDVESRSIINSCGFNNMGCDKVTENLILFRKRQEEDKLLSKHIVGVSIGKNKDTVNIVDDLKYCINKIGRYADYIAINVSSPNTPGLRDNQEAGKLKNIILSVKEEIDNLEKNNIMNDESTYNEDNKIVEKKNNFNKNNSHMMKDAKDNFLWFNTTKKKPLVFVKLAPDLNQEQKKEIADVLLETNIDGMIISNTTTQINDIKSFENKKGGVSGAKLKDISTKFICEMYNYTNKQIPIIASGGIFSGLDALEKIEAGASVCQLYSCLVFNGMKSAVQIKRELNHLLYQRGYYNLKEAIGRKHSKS

Structure (SMILES) | z-score [1] | z-score [2] | z-score [3] | composite z-score [4] | z-score [5] | z-score [6] | z-score [7] | z-score [8] | z-score [9] | composite z-score [10]
CCOC(=O)NN=C1C[C@@H](O)[C@@H](O)[C@@H]2[C@@H]3C(=O)N(Cc4ccc5c(c4)OCO5)C(=O)[C@@H]3CC[C@@H]12 | 0.321 | -0.143 (inactive) | 0.591 (inactive) | -0.225 (inactive) | 0.246 (inactive) | 0.52 (inactive) | 0.69 (inactive) | 0.819 (inactive) | 0.457 | -0.492
O=C1C[C@]2(c3ccc([N+](=O)[O-])cc3)C(=O)N(Cc3ccccc3)c3cc(CO)ccc3[C@H]2N1C1CCCCC1 | 0.981 and -0.766 | -0.0998 (inactive) and -0.919 (inactive) | 0.0351 (inactive) and -0.743 (inactive) | -2.77 (inactive) and 0.496 (inactive) | 0.599 (inactive) and 1.21 (inactive) | 0.029 (inactive) and -0.21 (inactive) | 0.512 (inactive) and 0.2 (inactive) | 0.566 (inactive) and -0.0186 (inactive) | 0.702 and -0.966 | 2.56 and 0.144
C=CCN(C(=O)C(c1cccs1)N(CCOCCO)C(=O)/C=C\C(=O)O)c1ccc(OC)cc1 (centres undefined) | 0.591 and 0.232 | -1.32 (inactive) and -1.58 (inactive) | 0.0173 (inactive) and 0.605 (inactive) | -1.05 (inactive) and -2.65 (inactive) | 1.07 (inactive) | -1.64 (inactive) and -1.09 (inactive) | 0.997 (inactive) and 1.72 (inactive) | 1.21 (inactive) and 2 (inactive) | 1.25 and 0.952 | 0.336 and -0.325
CC(C)=NO[C@@H](C)c1cc(-c2c(C)cc(C)cc2C)no1 | -0.18 | -2.48 (inactive) | 0.672 (inactive) | -2.98 (inactive) | 0.499 (inactive) | -0.395 (inactive) | -0.328 (inactive) | -2.9 (inactive) | 0.0684 | 0.0251
C=CCN(CCCC)C(=O)C1N(c2c(Cl)cccc2CO)C(=O)C2C(C(=O)O)C3C=CC21O3 (centres undefined) | -0.757 and -0.248 | 0.187 (inactive) and -0.602 (inactive) | -1.9 (inactive) and -0.645 (inactive) | 0.82 (inactive) and -0.536 (inactive) | -0.261 (inactive) and 0.497 (inactive) | 0.561 (inactive) and 0.143 (inactive) | -0.964 (inactive) and 0.22 (inactive) | -0.881 (inactive) and -0.0006 (inactive) | -0.813 and -0.285 | -0.0599 and 0.425
C=C[C@@H](OC)[C@H](O)c1ccc(OC)c(O)c1 | -0.246 and 0.49 | -1.28 (inactive) and -1.67 (inactive) | -0.72 (inactive) and 0.989 (inactive) | 0.229 (inactive) and -0.344 (inactive) | 0.152 (inactive) | 0.119 (inactive) and -1.5 (inactive) | -0.0985 (inactive) and 1.78 (inactive) | -0.489 (inactive) and 1.38 (inactive) | -1.04 and 0.51 | -0.319 and -0.148
C[C@@H]1CC[C@H]2C(=O)O[C@H](CN=[N+]=[N-])CN2[C@H]1c1ccc(Br)cc1 | -0.528 and 0.231 | -3.44 (inactive) and -4.5 (inactive) | -0.586 (inactive) and 0.637 (inactive) | 0.41 (inactive) and 0.841 (inactive) | 1.39 (inactive) and -0.0204 (inactive) | -0.505 (inactive) and 1.67 (inactive) | -0.686 (inactive) and -0.801 (inactive) | -0.633 (inactive) and -1.31 (inactive) | -1.38 and 0.417 | 0.0871 and 0.277
CC(C)=CCCC(C)=CCON=C1C[C@@H](O)[C@@H](O)[C@@H]2[C@@H]3C(=O)N([C@@H](C)c4ccccc4)C(=O)[C@@H]3CC[C@H]12 | -1.03 | -3.41 (inactive) | -0.339 (inactive) | -1.48 (inactive) | 0.365 (inactive) | -2.18 (inactive) | -1 (inactive) | -0.666 (inactive) | -0.637 | 0.104
CC(CO)N1C(=O)[C@@H]2C3C(=O)OCCC=C[C@H]3OC23C=CCN(Cc2ccccc2)C(=O)[C@@H]13 (some centres undefined) | 0.278 and -0.0236 | 1.35 (inactive) and -1.28 (inactive) | 0.533 (inactive) and 0.868 (inactive) | 0.113 (inactive) and -2.83 (inactive) | -1.35 (inactive) and -0.0684 (inactive) | 1.57 (inactive) and -0.214 (inactive) | 0.748 (inactive) and 0.632 (inactive) | 0.453 (inactive) and 0.309 (inactive) | 0.252 and 0.693 | -0.196 and 0.194
COC(=O)C1=C(C)N(Cc2ccccc2)[C@]23O[C@](C(=O)OC)(C(=O)N2[C@@H]1c1ccccc1)[C@@H](C(=O)OC)[C@H]3C(=O)OC | 0.348 and -0.761 | 0.583 (inactive) and -0.704 (inactive) | 0.409 (inactive) and -0.59 (inactive) | 0.466 (inactive) and -0.412 (inactive) | 0.177 (inactive) and 0.241 (inactive) | 1.62 (inactive) and 0.72 (inactive) | 0.148 (inactive) and 0.72 (inactive) | 0.165 (inactive) and 0.532 (inactive) | 0.537 and -0.332 | -0.17 and -0.219
C=CCN(CCCCC)C(=O)C1N(c2ccc(CCO)cc2)C(=O)C2C(C(=O)O)C3C=CC21O3 (centres undefined) | -0.572 and -0.506 | -0.058 (inactive) and 0.644 (inactive) | -0.933 (inactive) and -1.12 (inactive) | -0.0016 (inactive) and 0.598 (inactive) | 0.317 (inactive) and 0.606 (inactive) | -0.611 (inactive) and -0.297 (inactive) | -0.623 (inactive) and -0.0654 (inactive) | -0.689 (inactive) and -0.552 (inactive) | -0.871 and -1.15 | -0.193 and -0.0559
O=C1[C@H]2[C@H]3[C@H](O)[C@H](O)CC(=NOCc4ccccc4)[C@H]3CC[C@H]2C(=O)N1Cc1ccccc1 | 0.447 | -2.68 (inactive) | 1.58 (inactive) | -2.59 (inactive) | 0.106 (inactive) | -2.13 (inactive) | 0.323 (inactive) | -0.777 (inactive) | 0.719 | -0.13
CC(C)N1CC=CC23O[C@@H]4C=CCCOC(=O)C4[C@H]2C(=O)N(C(C)CO)[C@@H]3C1=O (some centres undefined) | -0.0777 and -1.21 | -1.44 (inactive) and 0.111 (inactive) | 0.963 (inactive) and 0.93 (inactive) | -0.0877 (inactive) and 1.49 (inactive) |  | -1.2 (inactive) and 0.934 (inactive) | 1.2 (inactive) and 1.42 (inactive) | 0.847 (inactive) and 1.13 (inactive) | 1.32 and 0.67 | -0.128 and -0.133
C=CCN1C(=O)[C@]2(O[C@H](CCn3cc(CCO)nn3)[C@@H]([Si](C)(C)c3ccc(OC)cc3)[C@@H]2C)c2cc(N3C(=O)c4cccc5cccc3c45)ccc21 | -6.38 and -6.41 | 1.99 (inactive) and 1.56 (inactive) | -9.01 (active) and -9.12 (active) | 1.19 (inactive) and 1.35 (inactive) | 0.355 (inactive) and 1.15 (inactive) | 4.03 (inactive) and 3.23 (inactive) | 1.91 (inactive) and 1.72 (inactive) | 0.906 (inactive) and 0.389 (inactive) | -6.26 and -6.25 | -0.178 and 0.0256
COC(=O)[C@@]1(Cc2ccccc2)[C@H]2c3cc(C(=O)N(C)C)n(Cc4ccc(C)c(F)c4F)c3C[C@H]2CN1C(=O)c1ccccc1 | -2.95 and -1.72 | -0.265 (inactive) and 0.53 (inactive) | -9.12 (active) and -3.68 (inactive) | -3.37 (inactive) and -0.0662 (inactive) | 3.02 (inactive) and 2.16 (inactive) | 0.526 (inactive) and 0.401 (inactive) | -0.347 (inactive) and -1.25 (inactive) | -0.834 (inactive) and -0.836 (inactive) | -6.06 and -3.79 | 0.188 and 0.122
CCCNC(=O)OC[C@H]1O[C@H](CCON=C(C)CCC(=O)OC[C@H]2O[C@H](C#Cc3ccccc3)C=C[C@@H]2Oc2ccc(C)cc2)C=C[C@@H]1Oc1ccc(OC)cc1 | 0.462 | 0.889 (inactive) | -0.0269 (inactive) | -0.754 (inactive) | -0.066 (inactive) | 0.432 (inactive) | 0.715 (inactive) | 0.565 (inactive) | 0.75 | 0.0408
CO[C@H]1COC(=O)CC=C[C@@H](C)COC(=O)[C@@H](OCc2ccccc2)C=C[C@@H]1C | 0.537 | -1.93 (inactive) | 0.155 (inactive) | -0.825 (inactive) | -0.72 (inactive) | -0.78 (inactive) | 0.84 (inactive) | 0.929 (inactive) | 0.142 | -0.245
C[C@@H](ON=C1[C@H]2CCn3c(=O)n(-c4ccccc4)c(=O)n3[C@H]2[C@H](O)[C@@H]2O[C@H]12)c1cn([C@H](CO)Cc2ccccc2)nn1 | -1.08 | 0.394 (inactive) | -1.42 (inactive) | -0.469 (inactive) | -0.525 (inactive) | 0.122 (inactive) | 0.777 (inactive) | 1.12 (inactive) | -1.65 | -0.0208
